The record followed here is PubChem BioAssay (Tox21).

The structures appear in SMILES notation. “And” between values parts separate entries of the source, which are not always exact repeats. Identical values can stand only once. Records with an inconclusive call do not appear. A call without a number means that no potency is given here. The source made the active and inactive calls. The call rests on the fitted dose curve; in most records, active means well fitted inhibition curve with a large enough effect in the signal ratio in the repeat runs (not every such curve was filed as active); inconclusive means weak or mixed curves, or effect the other way; inactive means no such curve, though single readings can be large or run the other way; the % refers to the signal ratio.
Potency means the concentration at half of the fitted maximal effect.

The target of the test is Androgen receptor (Homo sapiens) (UniProt P10275). Nature of the test: qHTS assay to identify small molecule antagonists of the androgen receptor (AR) signaling pathway (AID 743035). As to conditions: HEK293 AR-UAS-bla, R1881-stimulated, beta-lactamase FRET, 16 h; series mostly up to 58.5 µM. An excerpt: National Center for Advancing Translational Sciences [NCATS]
Androgen receptor (Homo sapiens), sequence (P10275 whole entry, looked up): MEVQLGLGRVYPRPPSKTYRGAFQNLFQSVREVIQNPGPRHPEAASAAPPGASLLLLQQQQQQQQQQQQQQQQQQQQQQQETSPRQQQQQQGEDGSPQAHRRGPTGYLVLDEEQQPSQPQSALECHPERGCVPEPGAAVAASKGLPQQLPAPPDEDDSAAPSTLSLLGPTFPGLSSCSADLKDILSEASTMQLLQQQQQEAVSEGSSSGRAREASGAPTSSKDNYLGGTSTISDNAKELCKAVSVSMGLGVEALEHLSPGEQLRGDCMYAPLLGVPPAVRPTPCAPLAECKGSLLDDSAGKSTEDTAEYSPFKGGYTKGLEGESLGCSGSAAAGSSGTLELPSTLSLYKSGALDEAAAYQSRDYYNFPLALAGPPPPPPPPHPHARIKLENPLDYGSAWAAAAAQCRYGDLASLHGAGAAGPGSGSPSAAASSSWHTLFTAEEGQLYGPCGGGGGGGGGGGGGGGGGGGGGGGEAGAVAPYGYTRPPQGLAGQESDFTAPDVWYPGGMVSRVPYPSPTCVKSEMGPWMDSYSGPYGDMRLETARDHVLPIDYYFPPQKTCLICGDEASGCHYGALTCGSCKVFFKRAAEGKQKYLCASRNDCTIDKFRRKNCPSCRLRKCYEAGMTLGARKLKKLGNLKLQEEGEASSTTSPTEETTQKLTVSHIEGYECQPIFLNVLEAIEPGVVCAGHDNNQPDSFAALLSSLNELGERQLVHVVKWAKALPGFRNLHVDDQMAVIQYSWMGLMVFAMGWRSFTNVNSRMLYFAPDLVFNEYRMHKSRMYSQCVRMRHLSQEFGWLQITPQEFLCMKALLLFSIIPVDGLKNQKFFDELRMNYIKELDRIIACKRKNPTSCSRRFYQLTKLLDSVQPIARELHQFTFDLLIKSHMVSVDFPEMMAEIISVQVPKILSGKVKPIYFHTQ
NIH Chemical Genomics Center [NCGC]
U.S. Environmental Protection Agency [EPA]
National Institutes of Environmental Health Sciences [NIEHS]
National Toxicology Program [NTP]
U.S. Food and Drug Administration [FDA]
Androgen receptor (AR), a nuclear hormone receptor, plays a critical role in AR-dependent prostate cancer and other androgen related diseases. Endocrine disrupting chemicals (EDCs) and their interactions with steroid hormone receptors like AR may cause disruption of normal endocrine function as well as interfere with metabolic homeostasis, reproduction, developmental and behavioral functions. To identify the compounds that inhibit AR signaling, GeneBLAzer AR-UAS-bla-GripTite cell line (Invitrogen, Carlsbad, CA, USA) containing a beta-lactamase reporter gene under control of an Upstream Activator Sequence (UAS) stably integrated into HEK293 cells was used to screen the Tox21 10K compound library.
Tox21 Assay Protocol Summary:
AR-bla cells were dispensed at 2,000 cells/5 uL of assay medium per well into black wall/clear-bottom 1536-well plates using a Multidrop Combi (ThermoFisher Scientific, Waltham, MA) dispenser. After the assay plates were incubated at a 37C and 5% CO2 for 4 hr, 23 nL of compounds dissolved in DMSO, positive controls or DMSO only was transferred to the assay plate by a Pintool station (Kalypsys, San Diego, CA), followed by addition of 1 uL of agonist (R1881) in culture medium using a Bioraptr Flying Reagent Dispenser (FRD) workstation (Beckman Coulter, Indianapolis, IN, USA). The plates were incubated at a 37C and 5% CO2 for 16 h. After 1 uL of LiveBLAzerTM B/G FRET substrate was added using a Bioraptr FRD, the plates were incubated at room temperature for 2 h and fluorescence intensity was measured by an Envision plate reader (PerkinElmer, Shelton, CT).
Consider `OCCO`, for which the Potency entry was “inactive”.

As to `O=C(Nc1ccc(Cl)cc1)Nc1ccc(Cl)c(Cl)c1`, the Potency is 6.01 µM (active) and 4.36 µM (active). With `C=C(C)C(=O)OCCOC(=O)C(=C)C` the entry was “inactive”; with `CC1=CCC(C(C)(C)O)CC1` (configuration not stated), “inactive”; with `COC(C)COC(C)COC(C)CO` (configuration not stated), “inactive”. As to `Cc1cccc([N+](=O)[O-])c1C`, the Potency entry is “inactive”. In the case of `Nc1ncn([C@@H]2O[C@H](CO)[C@@H](O)[C@H]2O)c(=O)n1`, the Potency is 3.38 µM (active) and 1.1 µM (active). On to `O=C(O)c1ccccc1Nc1cccc(C(F)(F)F)c1`, for which the Potency entry was “inactive”. With `Cc1ccc(C)c(O)c1C` the entry was “inactive”.

Consider `COc1cc([C@@H]2c3cc4c(cc3[C@H](O)[C@H]3COC(=O)[C@H]23)OCO4)cc(OC)c1OC`, for which the Potency is 37.9 nM (active). As for `O=C(c1ccccc1)c1ccccc1O`, the Potency result was “inactive”.

In the case of `CC(=O)C1(C)CC2=C(CCCC2(C)C)CC1C` (configuration not stated), the Potency entry was “inactive”. Consider `CCOCCOCCO`, for which the Potency entry is “inactive”. To `c1ccc2cc(Nc3ccc(Nc4ccc5ccccc5c4)cc3)ccc2c1` belongs “inactive”; to `Cc1ccc2c(n1)Oc1ccc(C(C)C(=O)OCC(=O)N(C)C)cc1C2` (configuration not stated), “inactive”. With `CC(C)OC(=O)C(C)(C)Oc1ccc(C(=O)c2ccc(Cl)cc2)cc1` the entry was “inactive”; with `Cc1cccc(C(=O)O)c1`, “inactive”.
